Test results published in the supplement of paper PMC9399229.
Counter-ions that a name gives are not always drawn. ± gives the standard deviation of the averaged measurements. In all, about 1,900 compounds were measured (“relative cell viability (CellTiter-Glo), compound alone”: median about 1, lowest 2% from about 0.16 on). The list comes from a sample in which the lowest values are over-represented; it also holds similar structures and randomly drawn compounds.

What follows are compounds tested on Hep3B (assay: relative cell viability (CellTiter-Glo), compound alone (fraction); higher = more viable cells (less growth inhibition)). Conditions: cabozantinib 0 µM; 4 days.
`CCn1cc(NC(=S)Nc2cc(Cl)ccc2OC)c(C(N)=O)n1` was tested, and the relative cell viability was 1.44 ± 0.14. Compound `C1=N/C2=N/c3ccc(OCCN4CCCC4)c(c3)COC/C=C/COCc3cccc(c3)C(=C1)N2` [Pacritinib (SB1518)] has a relative cell viability of 0.1545 ± 0.0015. Work on `CN(C)c1cccc(-c2c3c(=O)n(-c4ccccc4Cl)[nH]c3cc(=O)n2C)c1` yielded a relative cell viability of 1.12 ± 0.1. With `O=C(NCCS(=O)(=O)c1ccc(C(F)(F)F)cn1)c1ccc(Cl)cc1` the relative cell viability was 1.2 ± 0.049. `C[C@@H](Oc1cc(-n2cnc3ccc(CN4CCN(C)CC4)cc32)sc1C(N)=O)c1ccccc1C(F)(F)F` was tested, and the relative cell viability was 0.668 ± 0.04. `O=C1CCC[C@@H]2[C@H]3CCC[N+]4([O-])CCC[C@@H](CN12)[C@@H]34` (stereo partly drawn) [Oxymatrine] was tested, and the relative cell viability was 1.09 ± 0.21. In the case of `CC1CNc2c(cccc2S(=O)(=O)N[C@@H](CCCNC(=N)N)C(=O)N2CC[C@@H](C)C[C@@H]2C(=O)O)C1` (stereo partly drawn) [Argatroban], the relative cell viability is reported as 1.02 ± 0.17. `CO[C@H]1C[C@@H]2CC[C@@H](C)[C@@](O)(O2)C(=O)C(=O)N2CCCC[C@H]2C(=O)O[C@H]([C@H](C)C[C@@H]2CC[C@@H](OC(=O)C(C)(CO)CO)[C@H](OC)C2)CC(=O)[C@H](C)/C=C(\C)[C@@H](O)[C@@H](OC)C(=O)[C@H](C)C[C@H](C)/C=C/C=C/C=C/1C` showed a relative cell viability of 1.04 ± 0.013. Work on `CCOC(=O)[C@H](CCc1ccccc1)N[C@H]1CCCN2CCC[C@@H](C(=O)O)N2C1=O` [Cilazapril Monohydrate] yielded a relative cell viability of 0.947 ± 0.13. `CC(C)(C)C[C@@H]1N[C@@H](C(=O)N[C@H]2CC[C@H](O)CC2)[C@H](c2cccc(Cl)c2F)[C@]12C(=O)Nc1cc(Cl)ccc12` showed a relative cell viability of 1.09 ± 0.025. Work on `O=C1c2c(O)ccc(O)c2C(=O)c2c(NCCNCCO)ccc(NCCNCCO)c21` [Mitoxantrone HCl] yielded a relative cell viability of 0.0676 ± 0.0056. `O=C1c2c(O)ccc(O)c2C(=O)c2c(NCCNCCO)ccc(NCCNCCO)c21` [Mitoxantrone] was tested, and the relative cell viability was 0.0757 ± 0.0097. `O=C1c2cccc(O)c2C(=O)c2c(O)cc(CO)cc21` [Aloe-emodin] showed a relative cell viability of 0.96 ± 0.11. `Cc1ccc([N+](=O)[O-])cc1S(=O)(=O)N(C)/N=C/c1cnc2ccc(Br)cn12` was tested, and the relative cell viability was 0.139 ± 0.01. For `Nc1nc(NC2CC2)cc(-c2cccc(Cl)c2Cl)n1`, the relative cell viability was 1.162 ± 0.0077. `NS(=O)(=O)NCCNc1nonc1/C(=N/O)Nc1ccc(F)c(Br)c1` gave a relative cell viability of 1.24 ± 0.064. In the case of `Fc1ccc2[nH]ccc2c1-c1nc(N2CCOCC2)c2sc(CN3CCN(CC4CC4)CC3)cc2n1`, the relative cell viability is reported as 0.871 ± 0.011. Compound `Cn1cncc1[C@@](N)(c1ccc(Cl)cc1)c1ccc2c(c1)c(-c1cccc(Cl)c1)cc(=O)n2C` [Tipifarnib] has a relative cell viability of 0.995 ± 0.046. In the case of `Cc1nc(-c2cn3c(n2)-c2ccc(-c4cnn(C(C)(C)C(N)=O)c4)cc2OCC3)n(C(C)C)n1`, the relative cell viability is reported as 1.01 ± 0.032. Compound `c1ccc(NCc2ccc(CNc3ccccn3)cc2)nc1` has a relative cell viability of 1.09 ± 0.085. `COc1cc([C@@H]2c3cc4c(cc3[C@@H](O[C@@H]3O[C@@H]5CO[C@@H](c6cccs6)O[C@H]5[C@H](O)[C@H]3O)[C@H]3COC(=O)[C@H]23)OCO4)cc(OC)c1O` [Teniposide] was tested, and the relative cell viability was 0.113 ± 0.0088. `COc1cc([C@@H]2c3cc4c(cc3[C@@H](O[C@@H]3O[C@@H]5CO[C@@H](C)O[C@H]5[C@H](O)[C@H]3O)[C@H]3COC(=O)[C@H]23)OCO4)cc(OC)c1O` [Etoposide] was tested, and the relative cell viability was 1.22 ± 0.11. `COc1cccc(C=NCCN=Cc2cccc(OC)c2[O-])c1[O-].[Cl-].[Mn+3]` showed a relative cell viability of 1.04 ± 0.041. With `COc1ccc(-c2ccc3ncc4c(c3c2)n(-c2ccc(N3CCNCC3)c(C(F)(F)F)c2)c(=O)n4C)cn1` the relative cell viability was 0.202 ± 0.013. `Nc1ccc(-c2ccc3ncc4ccc(=O)n(-c5cccc(C(F)(F)F)c5)c4c3c2)cn1` [Torin 2] was tested, and the relative cell viability was 0.147 ± 0.014. Work on `CN1C(=O)C(Cc2c[nH]c3ccccc23)NC1=S` (stereo not drawn) [Necrostatin-1] yielded a relative cell viability of 1.154 ± 0.0058. Work on `CCn1c(N)c(C(=O)NC)c(=O)c2ccc(C#CC(C)(O)COC)nc21` (stereo not drawn) yielded a relative cell viability of 0.951 ± 0.15. `Cc1ccc(-n2sc(=O)n(Cc3ccc(F)cc3)c2=O)cc1` gave a relative cell viability of 1.03 ± 0.086. `C=CC(=O)Nc1cc(Nc2nccc(-c3c[nH]c4ccccc34)n2)c(OC)cc1N(C)CCN(C)C` showed a relative cell viability of 0.913 ± 0.049. `O=C(NC[C@H](O)CN1CCc2ccccc2C1)c1cc(NC2COC2)ncn1` gave a relative cell viability of 1.09 ± 0.029. For `Cn1c(Nc2ccc(C(F)(F)F)cc2)nc2cc(Oc3ccnc(-c4ncc(C(F)(F)F)[nH]4)c3)ccc21`, the relative cell viability was 0.9528 ± 0.0094. `CN[C@@H](C)C(=O)N[C@H](C(=O)N1CCC[C@H]1C(=O)Nc1snnc1-c1ccccc1)C1CCCCC1` was tested, and the relative cell viability was 0.229 ± 0.13. `CC[C@@H]1/C=C(\C)C[C@H](C)C[C@H](OC)[C@H]2O[C@@](O)(C(=O)C(=O)N3CCCC[C@H]3C(=O)O[C@H](/C(C)=C/[C@@H]3CC[C@@H](O)[C@H](OC)C3)[C@H](C)[C@@H](O)CC1=O)[C@H](C)C[C@@H]2OC` [Ascomycin (FK520)] was tested, and the relative cell viability was 1.16 ± 0.12. `CN(NC(=O)CC(=O)NN(C)C(=S)c1ccccc1)C(=S)c1ccccc1` [Elesclomol (STA-4783)] showed a relative cell viability of 0.0115 ± 0.0045. `O=C(O)c1ccccc1` [Benzoic Acid] gave a relative cell viability of 1.26 ± 0.07. In the case of `O=C(O)CCNC(=O)c1ccccc1` [Betamipron], the relative cell viability is reported as 0.9 ± 0.089. In the case of `COc1cc(N2CCC(N3CCN(C)CC3)CC2)ccc1Nc1ncnc(Nc2ccccc2S(=O)(=O)C(C)C)n1`, the relative cell viability is reported as 0.887 ± 0.056. Work on `Cc1cc(Nc2ccc(NC(=O)c3ccc(Nc4ccnc5ccccc45)cc3)cc2)nc(N)n1` yielded a relative cell viability of 0.227 ± 0.023. `CN(C)CCCNC(=O)c1ccc(-c2cc(O)c3ncccc3c2)cc1` was tested, and the relative cell viability was 0.898 ± 0.27. `CC(C)(CO)c1cc2cc(NC(=O)C3(c4ccc5c(c4)OC(F)(F)O5)CC3)c(F)cc2n1C[C@@H](O)CO` gave a relative cell viability of 1.14 ± 0.18. Work on `Cc1ccc(NC(=O)C2(c3ccc4c(c3)OC(F)(F)O4)CC2)nc1-c1cccc(C(=O)O)c1` [VX-809 (Lumacaftor)] yielded a relative cell viability of 0.144 ± 0.025. `C[C@]1(c2nc3c(C(N)=O)cccc3[nH]2)CCCN1` [Veliparib (ABT-888)] was tested, and the relative cell viability was 1.02 ± 0.44. `CN1CCN(C2CCN(C(=O)Nc3cc(Oc4ccc(NC(=O)C5(C(=O)Nc6ccc(F)cc6)CC5)c(F)c4)ccn3)CC2)CC1` [Golvatinib (E7050)] was tested, and the relative cell viability was 1.15 ± 0.079. Work on `COc1ccc(-c2cc(=O)c3c(O)cc(O)cc3o2)cc1O` [Diosmetin] yielded a relative cell viability of 1.35 ± 0.14. `O=c1cc(CN2CCOCC2)occ1OCCCCCSc1ccnc2cc(C(F)(F)F)ccc12` gave a relative cell viability of 1.29 ± 0.14. For `CN(C)Cc1c(C(=O)NCCOc2ccc(C(=O)NO)cc2)oc2ccccc12`, the relative cell viability was 0.153 ± 0.054. In the case of `CC/C(=C(\c1ccccc1)c1ccc(OCCN(C)C)cc1)c1ccccc1` [Tamoxifen Citrate], the relative cell viability is reported as 1.26 ± 0.064. With `CC/C(=C(\c1ccc(O)cc1)c1ccc(OCCNC)cc1)c1ccccc1` [Endoxifen HCl] the relative cell viability was 1.16 ± 0.081.
